Common to all, as to experiment: protein-binding microarray (PBM); PBM: ~300 nM protein, 6 mM HEPES pH 7.8, 80 mM KCl, 0.5 mM EDTA, 0.5 mM EGTA, 6% glycerol, 35 ng/ul poly-dIdC, 1% milk, 1 h, room temperature; Ap Aiptasia and Nv Nematostella (sea anemones) / Co Capsaspora / Aq Amphimedon (sponge) / Dm Drosophila / Hu human; RHD is the Rel homology domain; high values mean tight binding
Common to all, as to conditions: dsDNA, one strand shown

Assay [1] concerns the target T1, GST-Ap-NF-kB RHD (Exaiptasia pallida (Aiptasia), UniProt A0A913YAJ5 2-422).
T1 sequence: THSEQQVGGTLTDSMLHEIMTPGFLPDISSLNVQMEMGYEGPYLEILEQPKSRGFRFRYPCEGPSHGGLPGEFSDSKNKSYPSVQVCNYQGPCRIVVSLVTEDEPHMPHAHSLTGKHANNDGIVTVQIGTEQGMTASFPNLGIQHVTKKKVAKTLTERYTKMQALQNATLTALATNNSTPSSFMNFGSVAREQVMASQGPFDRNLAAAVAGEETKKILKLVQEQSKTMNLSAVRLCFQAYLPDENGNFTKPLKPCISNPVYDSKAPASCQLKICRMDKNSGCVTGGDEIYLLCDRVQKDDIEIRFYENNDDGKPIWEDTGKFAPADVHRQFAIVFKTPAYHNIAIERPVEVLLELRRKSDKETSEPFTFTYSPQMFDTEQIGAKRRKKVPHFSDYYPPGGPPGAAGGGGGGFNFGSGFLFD

In assay [2] the target is T2, GST-Nv-NF-kB (Cys allele) (Nematostella vectensis, UniProt E5G601 2-411).
T2 sequence: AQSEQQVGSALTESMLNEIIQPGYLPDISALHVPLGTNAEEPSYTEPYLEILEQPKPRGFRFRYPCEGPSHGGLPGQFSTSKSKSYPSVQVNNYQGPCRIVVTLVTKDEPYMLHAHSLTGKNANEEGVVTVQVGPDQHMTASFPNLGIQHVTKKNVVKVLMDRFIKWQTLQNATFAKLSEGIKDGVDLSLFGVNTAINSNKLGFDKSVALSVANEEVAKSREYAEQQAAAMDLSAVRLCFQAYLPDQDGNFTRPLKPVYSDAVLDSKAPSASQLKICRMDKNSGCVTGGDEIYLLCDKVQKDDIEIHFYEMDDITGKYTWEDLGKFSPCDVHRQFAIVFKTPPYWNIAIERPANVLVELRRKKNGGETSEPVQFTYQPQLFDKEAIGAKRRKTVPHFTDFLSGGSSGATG

Assay [3] addresses T3, GST-Co-NF-kB (Capsaspora owczarzaki, UniProt F1ARL5 200-546).
T3 sequence: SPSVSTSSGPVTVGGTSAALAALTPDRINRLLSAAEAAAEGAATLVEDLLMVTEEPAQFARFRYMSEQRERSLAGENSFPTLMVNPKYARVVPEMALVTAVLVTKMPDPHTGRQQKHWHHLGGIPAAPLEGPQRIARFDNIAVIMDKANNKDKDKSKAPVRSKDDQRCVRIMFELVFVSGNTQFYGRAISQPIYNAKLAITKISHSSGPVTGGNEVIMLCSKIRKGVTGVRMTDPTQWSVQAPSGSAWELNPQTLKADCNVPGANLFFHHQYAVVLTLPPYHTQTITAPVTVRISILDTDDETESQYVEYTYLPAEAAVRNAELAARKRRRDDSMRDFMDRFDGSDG

In assay [4] the target is T4, GST-Dm-Relish (Drosophila melanogaster, UniProt Q94527 99-473).
T4 sequence: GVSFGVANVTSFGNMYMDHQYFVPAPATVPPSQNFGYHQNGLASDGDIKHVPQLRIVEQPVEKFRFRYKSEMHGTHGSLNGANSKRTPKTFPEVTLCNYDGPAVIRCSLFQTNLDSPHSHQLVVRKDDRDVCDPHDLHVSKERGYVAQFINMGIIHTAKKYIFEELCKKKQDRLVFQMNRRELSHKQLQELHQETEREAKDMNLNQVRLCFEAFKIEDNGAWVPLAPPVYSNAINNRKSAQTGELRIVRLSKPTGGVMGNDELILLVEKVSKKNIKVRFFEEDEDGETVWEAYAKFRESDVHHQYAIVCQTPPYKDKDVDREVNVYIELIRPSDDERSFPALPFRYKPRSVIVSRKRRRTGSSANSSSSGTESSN

Assay [5] has as its target T5, GST-Aq-NF-kB (Amphimedon queenslandica, UniProt A9Y5G7 2-389).
T5 sequence: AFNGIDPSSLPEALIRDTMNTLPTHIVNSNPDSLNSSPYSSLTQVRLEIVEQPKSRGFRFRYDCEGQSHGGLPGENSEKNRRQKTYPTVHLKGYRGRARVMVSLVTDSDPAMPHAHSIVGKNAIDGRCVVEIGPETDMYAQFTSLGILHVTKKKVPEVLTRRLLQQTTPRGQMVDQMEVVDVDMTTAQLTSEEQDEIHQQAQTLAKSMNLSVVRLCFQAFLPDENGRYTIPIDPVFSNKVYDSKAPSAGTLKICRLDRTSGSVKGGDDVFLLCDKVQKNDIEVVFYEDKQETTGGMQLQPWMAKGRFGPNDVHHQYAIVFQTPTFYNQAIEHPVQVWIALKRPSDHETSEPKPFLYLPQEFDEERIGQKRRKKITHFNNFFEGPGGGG

As to “CCGATTAACATCAGGGGGTATACTGATGTTAATCGGGTCTTGATTCGCTTGACGCTGCTG”, the binding signal in assay [1] was 5.81 z-score; in assay [2] it was 3.11 z-score; in assay [3], 4.82 z-score; in assay [4] it was 6.38 z-score; in assay [5], 4.14 z-score.
On the same counts, the results for “CCGATTAACATCAGGGTATTTACTGATGTTAATCGGGTCTTGATTCGCTTGACGCTGCTG” are 3.45 z-score, 5.05 z-score, 1.4 z-score, 7.1 z-score and 6.01 z-score.
In the case of “CCGATTAACATCAGGGGATTAGATGATGTTAATCGGGTCTTGATTCGCTTGACGCTGCTG”, the binding signal in assay [1] was found to be 4.5 z-score; in assay [2], 4.8 z-score; in assay [3], 2.75 z-score; in assay [4] it was 3.13 z-score; in assay [5], 3.91 z-score.
The corresponding values for “CCGATTAACATCAATCCCCCCCGTGATGTTAATCGGGTCTTGATTCGCTTGACGCTGCTG” are 6.49 z-score, 4.68 z-score, 7.66 z-score, 6.77 z-score and 5.33 z-score.
On the same counts, the results for “CCGATTAACATCACAAACTTCCCTGATGTTAATCGGGTCTTGATTCGCTTGACGCTGCTG” are 3.81 z-score, 4.26 z-score, 2.51 z-score, 3.48 z-score and 4.68 z-score.
On the same counts, the results for “CCGATTAACATCAGGGGGACAAATGATGTTAATCGGGTCTTGATTCGCTTGACGCTGCTG” are 4.37 z-score, 4.84 z-score, 7.51 z-score, 2.64 z-score and 4.19 z-score.
Take “CCGATTAACATCAAAACAGCCCCTGATGTTAATCGGGTCTTGATTCGCTTGACGCTGCTG”: the binding signal in assay [1] was found to be 3.58 z-score; in assay [2] it was 4.9 z-score; in assay [3], 1.71 z-score; in assay [4], 3.31 z-score; in assay [5], 5.54 z-score.
As to “CCGATTAACATCAAAAAACCCACTGATGTTAATCGGGTCTTGATTCGCTTGACGCTGCTG”, the binding signal in assay [1] was 2.65 z-score; in assay [2], 2.49 z-score; in assay [3] it was 1.66 z-score; in assay [4] it was 5.49 z-score; in assay [5], 3.61 z-score.
As to “CCGATTAACATCACCCCTCCCCCTGATGTTAATCGGGTCTTGATTCGCTTGACGCTGCTG”, the binding signal came out at 4.84 z-score in assay [1]; 3.91 z-score in assay [2]; 4.73 z-score in assay [3]; 3.78 z-score in assay [4]; 4.12 z-score in assay [5].
With “CCGATTAACATCAGGGAGGGTAATGATGTTAATCGGGTCTTGATTCGCTTGACGCTGCTG”, the binding signal in assay [1] is 2.31 z-score; in assay [2], 2.15 z-score; in assay [3], 1.71 z-score; in assay [4] it was 1.12 z-score; in assay [5], 2.39 z-score.
Take “CCGATTAACATCAGGGGAGTTAATGATGTTAATCGGGTCTTGATTCGCTTGACGCTGCTG”: the binding signal came to 4.13 z-score in assay [1]; 4.06 z-score in assay [2]; 3.34 z-score in assay [3]; 3.14 z-score in assay [4]; 3.63 z-score in assay [5].
Regarding “CCGATTAACATCAAGGGGGAGGGTGATGTTAATCGGGTCTTGATTCGCTTGACGCTGCTG”, the binding signal in assay [1] came out at 4.24 z-score; in assay [2], 3.46 z-score; in assay [3], 4.4 z-score; in assay [4], 3.15 z-score; in assay [5], 4.42 z-score.
Take “CCGATTAACATCACGGGACCCCCTGATGTTAATCGGGTCTTGATTCGCTTGACGCTGCTG”: the binding signal in assay [1] is 6.47 z-score; in assay [2] it was 3.01 z-score; in assay [3], 1.75 z-score; in assay [4] it was 6.84 z-score; in assay [5] it was 3.7 z-score.
On to “CCGATTAACATCAGGGACAACCCTGATGTTAATCGGGTCTTGATTCGCTTGACGCTGCTG”, for which the binding signal is 3.42 z-score in assay [1]; 4.16 z-score in assay [2]; 1.06 z-score in assay [3]; 3.09 z-score in assay [4]; 5.59 z-score in assay [5].

For the origin of these results see article PMC5700166.
